In PubChem BioAssay (EPA / NIEHS):
Values joined by “and” are separate entries in the source; they are usually repeats but may differ in a detail not shown here. Equal values may be shown once. Results filed as inconclusive are left out. A structure can be active in one record and inactive in another. Active and inactive are the calls of the source. The calls were made as follows: active = hit-call score of the fitted dose curve at least 0.9, where 1 is the maximum; inconclusive = response in the unintended direction; inactive = score below 0.9.

These molecules were tested against frog Thyroid hormone Receptor alpha (TRa), thra-a (gene 397942) (UniProt P15204) (assay: ATG_frTRa_XSP2: Attagene TRANS-FACTORIAL Multi-Species (XSP2) HepG2 Assay for frog Thyroid hormone Receptor alpha (TRa) (AID 2283839);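 as to AC50: AC50 reflects induction of frog TRa-driven reporter mRNA above DMSO baseline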).
Sequence of frog Thyroid hormone Receptor alpha (TRa), thra-a (gene 397942) (P15204 whole entry, looked up): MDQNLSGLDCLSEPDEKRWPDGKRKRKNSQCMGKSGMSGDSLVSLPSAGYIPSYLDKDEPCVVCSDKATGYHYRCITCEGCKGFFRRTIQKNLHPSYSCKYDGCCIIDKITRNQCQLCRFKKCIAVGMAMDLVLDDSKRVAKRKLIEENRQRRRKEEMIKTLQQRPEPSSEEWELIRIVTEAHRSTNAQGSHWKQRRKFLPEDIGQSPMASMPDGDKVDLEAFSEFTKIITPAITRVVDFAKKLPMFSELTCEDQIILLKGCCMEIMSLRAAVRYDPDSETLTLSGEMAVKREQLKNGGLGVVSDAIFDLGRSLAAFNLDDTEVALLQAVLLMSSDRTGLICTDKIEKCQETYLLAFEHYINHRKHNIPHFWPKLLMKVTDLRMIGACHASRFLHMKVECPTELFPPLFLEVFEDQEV
Protocol: ATG_XSP2_multi-species_TRANS is a cell-based, multiplexed assay created by modifying the existing Attagene TRANS-FACTORIAL system to include a panel of nuclear receptors from some or all the following species: human (Homo sapiens), mouse (Mus musculus), frog (Xenopus laevis), zebrafish (Danio rerio), chicken (Gallus gallus), and turtle (Chrysemys picta). The ECOTOX-FACTORIAL format uses HepG2, a human liver cell line, with measurements taken at 24 hours after chemical dosing in a 24-well plate. Xsp2 included 3 nM 6-alpha-fluorotestosterone and 1.5 nM norgestrel to stimulate the androgen receptor.ATG_frTRa_XSP2 is one of 29 assay components measured or calculated from the ATG_XSP2_multi-species_TRANS assay. It is designed to make measurements of mRNA induction, a form of inducible reporter, as detected with fluorescence intensity signals by Reverse transcription polymerase chain reaction (RT-PCR) and Capillary electrophoresis technology.The assay endpoint ATG_frTRa_XSP2 was analyzed in the positive analysis fitting direction relative to DMSO as the negative control and baseline of activity. Using a type of inducible reporter, measures of mRNA for gain-of-signal activity can be used to understand the reporter gene at the transcription factor-level as they relate to the gene TR. Furthermore, this assay endpoint can be referred to as a primary readout, because this assay has produced multiple assay endpoints where this one serves a reporter gene function. To generalize the intended target to other relatable targets, this assay endpoint is annotated to the nuclear receptor intended target family, where the subfamily is non-steroidal.
Human liver HepG2 cells are transiently transfected with multiple reporter transcription units (MRTUs) in 6-well plates using FuGene 6 reagent (Roche; 3 ml FuGene/1 mg DNA). The MRTU constructs are regulated by a cis-regulating element (promoter). […] A major difference between the CIS and TRANS system is that in CIS activities of endogenous TFs are measured, whereas the TRANS assay evaluates changes in activities of exogenous, chimeric NR-Gal4 proteins. […] At the end of 24 hour incubation, total RNA was isolated using TriZol reagent (Invitrogen). The isolated RNA is then reverse-transcribed using oligo(dT) primer and Mo-MLV reverse transcriptase (Invitrogen) with DNAse I (Ambion) treatment for 30 min. The one-tenth of the produced cDNA was amplified by PCR using Taq DNA polymerase (Invitrogen) and two reporter sequence-specific primers. The PCR products were fluorescently labeled by primer extension with 6-arboxyfluorescein (6-FAM) 5'-labeled reporter sequence-specific primer (2 min at 95 C, 20 s at 68 C and 10 min at 72 C) and these products were digested with 5U of HpaI (New England Biolabs) for 2h at 37 C. The fragments were purified using Qiaquick PCR columns (Qiagen), analyzed on an ABI 3130xL genetic analyzer (Applied Biosystems) with peak positions identified by using a set of X-rhodamine (ROX)-labeled MapMarker1000 molecular weight standards (BioVentures). The raw capillary electrophoresis data was processed using Attagraph software (Attagene).

Compound	outcome	AC50
C#C[C@]1(O)CC[C@H]2[C@@H]3CCC4=CC(=O)CC[C@@H]4[C@H]3CC[C@@]21C	inactive	
Oc1cc2ccccc2c2ccccc12	inactive	33.4 µM (active)
CC[C@H](c1ccc(O)cc1)[C@@H](CC)c1ccc(O)cc1	inactive	
CCC(=C(c1ccc(O)cc1)c1ccc(OCCN(C)C)cc1)c1ccccc1	inactive	
O=C(O)Cc1cc(I)c(Oc2cc(I)c(O)c(I)c2)c(I)c1		86.6 nM (active) and 15.1 nM (active)
O=c1c(-c2ccc(O)cc2)coc2cc(O)ccc12	inactive	
CCC(C)(C)C1CCC(O)CC1 (stereo not given)	inactive	
CCCOC(=O)c1ccc(O)cc1	inactive	
c1ccc2c(c1)ccc1ccccc12	inactive	
